Source: PubChem BioAssay (NCATS)
Values without a mark were called inactive. No rule for the calls is given here.

These molecules were tested on HIV-1 nucleocapsid protein NCp7 (binding to TG oligonucleotide) (assay: HIV Nucleocapsid (AID 346;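 also: potency is for inhibitors that block NC binding and lower polarization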)). Conditions: HIV-1 NC / fluorescein-TGTGTGTG probe, fluorescence polarization.
In short: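 10 nM TG4xF probe with 100 nM nucleocapsid protein in high-salt Hepes pH 7.5 (250mM NaCl) containing 1uM ZnCl2 and reducing agents. Compound inhibition of binding was read as fluorescein polarization after 1 hr at room temperature.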
Potency is read from the fitted curve at half-maximal effect.

SMILES | Potency
COCC(=O)N1CCC2(CCCN(C(c3ccccc3)c3ccccc3)C2)CC1 | > 20 µM
COc1ccccc1CCn1c(=O)c(C)nc2cncnc21 | > 20 µM
N#CCCn1c(=O)c(CCc2ccccc2)nc2cnc(Nc3ccccc3)nc21 | > 4 µM
CC(C)NC(=O)N1CCC2(CC1)CCN(S(C)(=O)=O)CC2 | > 20 µM
Cn1cc(-c2nc3cncnc3n(Cc3ccc(F)cc3)c2=O)c2ccccc21 | > 20 µM
O=c1cnc2cnc(Nc3ccccc3)nc2n1C[C@H]1CCCO1 | > 20 µM
Cn1cccc1C(=O)N1CCC[C@@]2(CCN(C(=O)Nc3cccc(C#N)c3)C2)C1 | > 20 µM
CS(=O)(=O)N1CCC2(CC1)CN(c1ccc(-c3ccccc3)cc1)C2 | > 20 µM
COCCn1c(=O)c(-c2cccc(C#N)c2)nc2cnc(N3CCN(C)CC3)nc21 | > 20 µM
CN(C)C(=O)c1ccc(-c2nccc(Nc3ccc(F)cc3)n2)cc1 | > 20 µM
COc1ccc(-c2nc3cnc(N(C)C)nc3n(Cc3cccs3)c2=O)cc1 | > 20 µM
Cc1noc(C)c1C(=O)N1CCC2(CCCN(C(c3ccccc3)c3ccccc3)C2)CC1 | > 20 µM
O=C(Oc1ccccc1)N1CCC2(CC1)CCN(c1ncccn1)CC2 | > 20 µM
COc1ccc(CNc2cc(-c3ccccc3OC)ncn2)c(OC)c1 | > 20 µM
CC(C)NC(=O)N1CC[C@@]2(CCCN(C(=O)c3cccc(F)c3)C2)C1 | > 20 µM
O=c1cnc2cnc(N3CCOCC3)nc2n1C1CC1 | > 20 µM
CN(C)c1ncc2nc(-c3ccc(F)cc3)c(=O)n(CCc3ccccc3)c2n1 | > 20 µM
COCCn1c(=O)c(CCc2ccccc2)nc2cnc(Oc3ccc(OC)cc3)nc21 | > 20 µM
CN(C)c1ccc(-c2nc(N(C)Cc3ccco3)c3ccccc3n2)cc1 | > 20 µM
COc1ccc(-c2nc3cnc(Nc4cccc(OC)c4)nc3n(CCC#N)c2=O)cc1 | > 20 µM

SMILES | Potency
COc1ccccc1CN1CC2(CCN(C(=O)c3cnccn3)CC2)C1 | > 20 µM
O=S(=O)(c1ccccc1)N1CCC2(CCN(c3cccc(-c4ccccc4)c3)CC2)CC1 | > 20 µM
CCNc1ncc2nc(C)c(=O)n(Cc3cccs3)c2n1 | > 20 µM
O=C(Nc1cccc(F)c1)N1CC2(CCN(C(=O)c3cccc(F)c3)CC2)C1 | > 20 µM
N#CCCn1c(=O)c(CCc2ccccc2)nc2cnc(N3CCOCC3)nc21 | > 20 µM
COc1ccc(NC(=O)N2CC[C@@]3(CCCN(C(=O)c4cnccn4)C3)C2)cc1 | > 20 µM
c1cncc(-c2nccc(NCc3cccs3)n2)c1 | > 20 µM
O=c1c(-c2cc(F)cc(F)c2)nc2cncnc2n1-c1ccccc1 | > 20 µM
COc1ncc2nc(-c3ccccc3)c(=O)n(CCC#N)c2n1 | > 20 µM
COCCn1c(=O)c(C)nc2cnc(N3CCOCC3)nc21 | > 20 µM
O=c1c(-c2ccc(F)c(F)c2)nc2cncnc2n1C1CC1 | > 20 µM
COc1ccccc1-c1nc(N2CCOCC2)c2ccccc2n1 | > 20 µM
O=C(c1cnccn1)N1CCC2(CC1)CCN(c1ncccn1)CC2 | > 20 µM
COc1ccc(CNc2nc(-c3cccnc3)nc3ccccc23)c(OC)c1 | > 20 µM
COCC(=O)N1CCC2(CCCN(C(=O)Nc3cccc(C#N)c3)C2)CC1 | > 20 µM
O=C(c1ccncc1)N1CCC2(CC1)CN(Cc1cc(C(F)(F)F)cc(C(F)(F)F)c1)C2 | > 20 µM
O=C(Oc1ccccc1)N1CCC2(CC1)CN(c1ncccn1)C2 | > 20 µM
CNc1ccnc(-c2c(C)noc2C)n1 | > 20 µM
CN1CCN(c2ccnc(-c3ccc(N(C)C)cc3)n2)CC1 | > 20 µM
CN(C)c1ncc2nc(-c3cc(F)cc(F)c3)c(=O)n(CCc3ccccc3)c2n1 | > 20 µM
